# Reference: PubChem BioAssay (NCI)
# About 83,000 compounds went through this panel and 20% of them were active in at least one assay; those are over-represented in the sample as a whole.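 Single-dose data. Exposure time 48 hours. Values below 10 considered active.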 Values without a mark were called inactive. Activity calls are given as the source filed them.
# How the values were obtained:
# Experiment in all cases: NCI-60 one-dose screen, 48 h (100 = growth as untreated, 0 = no growth, -100 = all killed)
# Settings in all cases: 10 µM unless noted
# [1] = tested on: NCI-H23 lung
# [2] = tested on: NCI-H226 lung
# [3] = tested on: NCI-H322M lung
# [4] = tested on: HOP-62 NSCLC
# [5] = tested on: HOP-92 NSCLC
# [6] = tested on: A549/ATCC NSCLC
# [7] = tested on: 786-0 renal
# [8] = tested on: COLO 205 colon
# [9] = tested on: DU-145 prostate
# [10] = tested on: K-562 leukemia
# [11] = tested on: MALME-3M melanoma
# [12] = tested on: MDA-MB-231 breast
# [13] = tested on: RXF 393 renal
# [14] = tested on: SF-268 CNS
# [15] = tested on: SF-295 CNS
# [16] = tested on: SF-539 CNS
# [17] = tested on: UACC-257 melanoma
# [18] = tested on: M14 melanoma
# [19] = tested on: NCI-H522 lung
Structure (SMILES),growth [1],growth [2],growth [3],growth [4],growth [5],growth [6],growth [7],growth [8],growth [9],growth [10],growth [11],growth [12],growth [13],growth [14],growth [15],growth [16],growth [17],growth [18],growth [19]
OC(COc1ccccc1Cl)CN1CCN(c2cccc(Cl)c2)CC1 (centres undefined),100%,96.5%,108%,119%,79.2%,101%,98.3%,101%,114%,108%,107%,89.3%,118%,105%,105%,101%,93.4%,98.1%,
CS(=O)(=O)N(c1cc(-c2ccc3ncnc(Nc4ccc(F)c(Cl)c4)c3c2)cnc1Cl)S(C)(=O)=O,34.7%,59.1%,34.8%,42%,-12.2% (active),57.3%,35%,45.1%,47.3%,50.5%,9.57% (active),44.3%,-6.35% (active),32.3%,34%,39.9%,38.8%,43.6%,52.5%
C[C@H](C(=O)Nc1ccc(S(N)(=O)=O)cc1)S(=O)(=O)c1ccccc1,94.3%,98%,108%,87.6%,94%,102%,101%,107%,108%,106%,101%,114%,88.1%,102%,94.6%,102%,103%,104%,90.7%
COc1cc(CCC[P+](c2ccccc2)(c2ccccc2)c2ccccc2)c(OC)c2c1OCO2,19.3%,55.3%,85.3%,18.9%,11.3%,43.7%,31.2%,-35.6% (active),28.5%,14.4%,3.07% (active),-0.787% (active),64.3%,13%,66.9%,46.9%,5.75% (active),17.4%,6.02% (active)
Cc1ccc2sc3c(NCCN)nc4ccccc4c3c(=O)c2c1,81.1%,93.2%,81.5%,80.6%,50.7%,73.3%,87.7%,-21.7% (active),64.1%,0.362% (active),102%,41.7%,89.8%,74.5%,105%,70.8%,108%,86.7%,85%
Cc1cc(O)c(C2=NN(c3ccc(S(N)(=O)=O)cc3)C(/C=C/c3ccccc3)C2)cc1Cl (centres undefined),22.3%,33.7%,57.5%,17.6%,29.6%,46.6%,7.75% (active),65.2%,36.4%,31.2%,24.6%,47.7%,30%,24.1%,38.5%,13.4%,64.6%,29.8%,
COc1ccc(OC)c(/C=C2\Oc3cc(OCCN4CCC(Cc5ccccc5)CC4)ccc3C2=O)c1,88.1%,91%,94%,94.4%,55.2%,92%,77.6%,25.3%,97.3%,20.7%,92.6%,82.9%,55.5%,85.1%,102%,87%,101%,77.2%,86.6%
COc1ccc(-c2c(C(=O)NS(C)(=O)=O)n(Cc3cccc(C(F)(F)F)c3)c3ccccc23)cc1,97.4%,82.1%,94.5%,89.4%,62.2%,88.8%,95.3%,105%,100%,87.7%,76.8%,95.5%,111%,95%,89.8%,98.3%,95.2%,94.6%,80.8%
CCOC(=O)C1=C(N)Oc2c(sc3c(C)cccc23)C1c1ccc(Cl)cc1 (centres undefined),28.2%,32.9%,47.3%,31.8%,85%,46.2%,35.7%,20.3%,21.6%,9.65% (active),36.1%,49.8%,-7.89% (active),55.5%,4.92% (active),6.36% (active),63.4%,20.6%,23%
CC/C=C\C[C@@H](O)C/C=C1/C(=O)C=C[C@H]1C/C=C\CCCC(=O)OC,22.3%,8.9% (active),12%,-31.6% (active),22.9%,-16.6% (active),30.5%,-58% (active),28.7%,2.65% (active),10.4%,,-16.8% (active),0.223% (active),80.9%,10.4%,56.5%,-1.62% (active),-67.7% (active)
Cc1nc2ccccc2n1-c1ncnc2c1CC(C)c1ccccc1N2C (centres undefined),85.6%,89.7%,97.8%,68.4%,51.4%,70.8%,92%,88%,96.2%,31.2%,105%,,102%,94.2%,77.9%,93.9%,91.5%,71.3%,72.5%
FC(F)(F)c1cc(Nc2ccc3c(OCCCN4CCOCC4)cccc3n2)ccc1Cl,60.8%,68.5%,51.5%,51.2%,60.2%,30.5%,-42.1% (active),-38.1% (active),55.9%,-31.6% (active),54.3%,10.1%,23.9%,54.6%,0.167% (active),36.2%,96.6%,40.4%,49.5%
CCOC(=O)c1sc2ncc(-c3ccc(C)cc3)n2c1C,83%,78.2%,92.6%,87.9%,83.9%,97.3%,106%,99.7%,97.5%,79.4%,84.2%,85.6%,107%,106%,96.7%,93.8%,98.3%,87.1%,86.2%
O=CN(SSN(C=O)C1CCCCC1)C1CCCCC1,115%,91.9%,110%,95.4%,135%,119%,105%,113%,115%,52.3%,73.9%,102%,12.4%,103%,105%,102%,124%,92.7%,-25.1% (active)
O=C(CSc1nccc(Nc2ccc(S(=O)(=O)Nc3nccs3)cc2)n1)c1ccc(C(F)(F)F)cc1,88.1%,89.2%,106%,113%,90.8%,99.6%,99.7%,112%,114%,114%,102%,120%,95.5%,110%,96.7%,95.7%,99.3%,100%,84.4%
CCCC1CCC(O)(C(C)(O)C(=O)NC2C(=O)N3NCCCC3C(=O)N(O)C(C)C(=O)N3NCCCC3C(=O)N3NCC(O)CC3C(=O)NC(C)C(=O)OC2C(C)C)OC1CC (centres undefined),-85.9% (active),-53.6% (active),-90.8% (active),-76% (active),-61.5% (active),-66.4% (active),-78.6% (active),-89% (active),-99% (active),-61.6% (active),-71.7% (active),-66.3% (active),-54.3% (active),-82.1% (active),-85.3% (active),-95.1% (active),-83.3% (active),-60.9% (active),-25% (active)
C/C=C(\C)C(=O)N[C@H]1[C@@H](OC(C)=O)C[C@]2(C)C3CC[C@@]4(C)C(CC[C@@H]4C(C)N(C)C)C3CCC2[C@H]1O (some centres undefined),74.4%,101%,67.7%,91.9%,71%,78.5%,66.1%,75.8%,87.4%,50.2%,7.93% (active),78%,83.2%,42.7%,78.2%,37%,3.29% (active),-32.7% (active),99.4%
